Among the data in PubChem BioAssay AID2676 (National Center for Advancing Translational Sciences (NCATS), 2010) are Potency values, retold here.

Hit rate of the full screen: of about 370,000 compounds, about 1,100 (0.3%) were called active. A call without a number means that no potency is given here. Inconclusive results (about 1%) are left out. Calls follow the shape of the dose curve; as a rule, active = well fitted activation curve with a large enough effect; inconclusive = small, poorly fitted or top-dose-only effect; inactive = flat fitted curve, though single readings scatter. Many of the other results were omitted from the sample, so actives are more common in it than they were.
Potency is read from the fitted curve at half-maximal effect.

Chain of Relaxin receptor 1 (Homo sapiens) (Q9HBX9 whole entry, looked up): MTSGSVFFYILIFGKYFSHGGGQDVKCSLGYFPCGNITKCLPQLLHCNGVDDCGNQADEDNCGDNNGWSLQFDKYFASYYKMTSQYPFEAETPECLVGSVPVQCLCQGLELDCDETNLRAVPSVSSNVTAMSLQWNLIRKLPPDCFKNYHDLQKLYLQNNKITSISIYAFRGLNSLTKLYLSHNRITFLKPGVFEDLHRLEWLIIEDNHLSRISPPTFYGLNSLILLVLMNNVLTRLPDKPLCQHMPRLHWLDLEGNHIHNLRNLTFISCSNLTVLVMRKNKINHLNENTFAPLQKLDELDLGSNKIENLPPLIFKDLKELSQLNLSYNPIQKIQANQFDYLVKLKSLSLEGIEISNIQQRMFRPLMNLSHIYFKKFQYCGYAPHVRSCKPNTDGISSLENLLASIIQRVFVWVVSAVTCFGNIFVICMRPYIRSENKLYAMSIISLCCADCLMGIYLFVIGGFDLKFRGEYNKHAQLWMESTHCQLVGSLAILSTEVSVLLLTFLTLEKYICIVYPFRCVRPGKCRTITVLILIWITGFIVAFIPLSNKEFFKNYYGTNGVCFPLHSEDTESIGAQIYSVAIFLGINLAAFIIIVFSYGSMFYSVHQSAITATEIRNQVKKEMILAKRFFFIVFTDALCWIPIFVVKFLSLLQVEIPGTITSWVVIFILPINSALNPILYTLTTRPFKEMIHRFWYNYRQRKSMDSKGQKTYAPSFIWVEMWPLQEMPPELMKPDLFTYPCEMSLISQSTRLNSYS

The assay has as its target Relaxin receptor 1 (Homo sapiens) (UniProt Q9HBX9). In words: qHTS Assay for Agonists of the Relaxin Receptor RXFP1. Also: nearly all actives have a fitted effect of over 60% in size. Particulars: HEK293T-RXFP1 cAMP TR-FRET, 30 min; series mostly up to 57.5 µM. From the text:
NIH Chemical Genomics Center [NCGC] NIH Molecular Libraries Probe Production Centers Network [MLPCN] MLPCN Grant: R03 MH085705-01A1 Assay Submitter (PI): Alexander Agoulnik NCGC Assay Overview: The relaxin hormone is involved in the variety of biological functions in normal tissues and diseases. The role of relaxin is well-established in female reproduction and parturition, mammary gland and endometrial development, maintenance of myometrial quiescence during pregnancy. Relaxin signaling through its G protein-coupled receptor (GPCR) RXFP1 results in ECM remodeling through regulation of collagen deposition, cell invasiveness, proliferation and overall tissue homeostasis. […] Recombinant human relaxin (rhRlx) is currently being tested in clinical trials as a protective agent in congestive heart failure, in treating severe preeclampsia, and as an anti-fibrotic agent in systemic sclerosis. Upon relaxin binding RXFP1 activation leads to the activation of adenylate cyclase (AC) via Gs. cAMP will activate PKA, which phosphorylates many signaling proteins. Thus, detection of cAMP increase is an easy and reliable indication of relaxin receptor activation. To screen for agonists of the relaxin receptor, a HEK293T cell line stably transfected with RXFP1 was used. RXFP1 activation was assayed by changes in cAMP levels as detected with a time-resolved fluorescence energy transfer (TR-FRET) cAMP detection kit.
NCGC Assay Protocol Summary: This is a cell-based assay for cAMP second messenger response to screen for agonists of the RXFP1 receptor. The assay was conducted in the presence of a PDE4 inhibitor (Ro 20174). The cells were lysed and the cAMP levels were measured with a TR-FRET cAMP kit. Presence of cAMP in the cell lysate disrupts binding between the cryptate-labeled anti-cAMP and d2-labeled cAMP pair, leading to a decrease in the TR-FRET signal. Data were normalized to the controls for basal activity (buffer only) and 100% activity (29 nM porcine relaxin). The EC50 values were determined from concentration-response data modeled with the standard Hill equation 1536-well assay protocol for the HEK293 RXFP1 cAMP assay: (1) Add 3 ul HEK293 RXFP1 cell culture. 2000 cells/well in DMEM/F12, 10% FBS, 1x Pen/Strep (dispensed offline with MultiDrop Combi). (2) Incubate 16-24 hr at 37C, 5% CO2. (3) Add 1 ul 400uM Ro20174 in DPBS, 0.05% BSA, 0.005% Tween 20. (3) Add 23 nl compounds in DMSO solution. Final concentration was 0.5 - 58 uM. (4) Incubate 30 min at 37C, 5% CO2. (5) Add 1 ul cAMP-d2 in lysis buffer (HTRF cAMP HiRange kit, CisBio). (6) Add 1 ul anti-cAMP antibody-cryptate in lysis buffer (HTRF cAMP HiRange kit, CisBio). (7) Incubate 30 min at room temperature. (6) Detect the assay plate in a ViewLux plate reader (PerkinElmer) with Ex=320 nm, Em1=615 nm and Em2=665 nm. Keywords: relaxin, RXFP1, RXFP2, G-protein coupled receptor, cAMP, agonist, high throughput screening, MLSMR, MLSCN, NIH Roadmap, qHTS and NCGC
In general terms: qHTS replaces the single test concentration by a dilution series.
`CCN(CC)c1ccc(C2C(C(N)=O)=C(C)Nc3nc(SCc4ccccc4)nn32)cc1` (stereo not drawn): the Potency entry was “inactive”.

With `FC(F)(F)c1cc(Nc2nc3ccccc3c3nncn23)ccc1Cl`, the Potency result is “inactive”.

Regarding `COc1ccc(C2=NC3(CCCCC3)N(CC(=O)Nc3ccc(C(C)C)cc3)C2=O)cc1`, the Potency result is “inactive”.

As to `Cc1c(Cl)cccc1NC(=O)Cn1cc(C(=O)c2cccs2)c2ccccc21`, the Potency result is “inactive”.

Consider `COc1ccc(-c2cn3c(n2)sc2cc(C(=O)Nc4ccc(F)cc4)ccc23)cc1`, for which the Potency entry is “inactive”.

With `COc1cc(OC)cc(C(=O)Nc2c(C(=O)Nc3ccc(F)cc3)oc3ccccc23)c1`, the Potency result is “inactive”.

With `COc1cccc(Cn2c(CNS(=O)(=O)c3ccc(Cl)s3)nc3cccnc32)c1`, the Potency entry is “inactive”.

For the compound `CCOC(=O)c1ccc(NC(=O)CSc2nc3c([nH]c4ccccc43)c(=O)n2C)cc1`, the Potency entry was “inactive”.

Take `COc1ccc(C(=O)COC(=O)Cn2cnc3c2c(=O)n(C)c(=O)n3C)c(OC)c1`: the Potency is 15.8 µM (active).

On to `CCCCn1c(SCC(=O)N2CCOCC2)nc2c1c(=O)n(C)c(=O)n2C`, for which the Potency was 15.8 µM (active).

Turning to `Cc1ccc(NC(=O)CCCn2c(=O)c3cccn3c3ccccc32)cc1Cl`, the Potency entry was “inactive”.

As for `CC(=O)N1CCCc2cc(S(=O)(=O)Nc3ccc(Cl)cc3F)ccc21`, the Potency result was “inactive”.

For `COc1ccccc1CCNC(=O)CSc1nnc2ccc(-c3cccnc3)nn12`, the Potency entry was “inactive”.

Take `COCCNC(=O)c1cc(-c2cccc(Cl)c2)on1`: the Potency result is “inactive”.

With `Cc1ccccc1NC(=O)Cn1c(=O)n(CCCCC(=O)NCc2ccccc2Cl)c(=O)c2ccccc21`, the Potency result was “inactive”.

For the compound `Cc1ccc(CNC(=O)CCc2c(C)nc3nc(CNC(=O)OC(C)(C)C)nn3c2C)cc1`, the Potency entry is “inactive”.

On to `Cc1cc(C)cc(OCC(=O)Nc2nc(-c3ccc(F)cc3)ns2)c1`, for which the Potency result is “inactive”.

Regarding `CC1Cc2cc(S(=O)(=O)CCC(=O)Nc3ccc(F)c(Cl)c3)ccc2N1C(=O)C1CC1` (stereo not drawn), the Potency entry was “inactive”.

On to `CC(C)(C)C1CCc2c(sc(NC(=O)c3ccccc3F)c2C(=O)N2CCCCC2)C1` (stereo not drawn), for which the Potency result was “inactive”.

On to `CCC(C)c1ccc2oc(-c3ccc(NC(=O)c4cc5ccccc5o4)cc3)nc2c1` (stereo not drawn), for which the Potency result is “inactive”.

Regarding `O=C(Cn1nc(Cc2cccnc2)c2ccccc2c1=O)N1CCN(c2ccccc2F)CC1`, the Potency result is “inactive”.

In the case of `Cn1nnnc1SCCNCc1ccc(Cl)c(Cl)c1`, the Potency entry is “inactive”.

Take `Cc1cccc(N2CCN(C(=O)CCn3c(=O)c4cccn4c4cccnc43)CC2C)c1` (stereo not drawn): the Potency entry was “inactive”.

For `CCN1CCN(Cc2c(O)ccc3oc(C)c(C(=O)Nc4ccc(C)cc4C)c23)CC1`, the Potency entry is “inactive”.

With `COc1ccc(-c2noc(-c3ccc(N4CCN(c5ccccc5)CC4)c([N+](=O)[O-])c3)n2)cc1OC`, the Potency result is “inactive”.

In the case of `CC(=O)N1CCCc2ccc(NS(=O)(=O)c3ccc(F)cc3F)cc21`, the Potency entry is “inactive”.

With `Cn1c(=O)c2c(SCC(=O)N3CCOCC3)nc(C3CC3)nc2n(C)c1=O`, the Potency entry is “inactive”.

Take `COc1ccc(NC(=O)NC(C)c2c(-n3cccc3)sc(C)c2C)cc1OC` (stereo not drawn): the Potency result is “inactive”.

`COc1ccc2c(c1)Cc1sc(NC(=O)c3ccccc3Br)nc1-2`: the Potency result was “inactive”.

As for `CC(=O)c1ccc(NC(=O)CCc2nc(-c3ccc(C)cc3)no2)cc1`, the Potency result is “inactive”.

Regarding `COc1ccccc1-c1nnc(C2CCN(C(=O)c3ccc(Cl)cc3)CC2)o1`, the Potency result was “inactive”.

Turning to `O=C(Nc1ccc2nc(SCC(=O)N3CCCc4ccccc43)sc2c1)c1ccc(Cl)cc1`, the Potency entry was “inactive”.

On to `CCCCC(=O)Nc1nnc(S(=O)(=O)N(C)Cc2ccco2)s1`, for which the Potency entry is “inactive”.

For `COc1ccc(Cn2ccnc2SCC(=O)Nc2ccc3c(c2)OCO3)cc1`, the Potency entry is “inactive”.

With `CCCC(=O)N1CCN(c2nc3c(OC)ccc(C)c3s2)CC1`, the Potency result is “inactive”.

For the compound `O=C(COc1ccc(Cl)cc1)Nc1ccccc1OCc1cc(=O)n2ccccc2n1`, the Potency result was “inactive”.

Consider `CCC(C)Nc1oc(-c2ccc(COc3ccc(Cl)cc3)o2)nc1C#N` (stereo not drawn), for which the Potency result was “inactive”.

For `COc1ccccc1CNC(=O)C(=O)NCC(c1ccco1)S(=O)(=O)c1ccc(F)cc1` (stereo not drawn), the Potency result is “inactive”.

With `O=C(COc1ccc2c3c(c(=O)oc2c1)CCCC3)NCC(O)c1ccccc1` (stereo not drawn), the Potency entry was “inactive”.

In the case of `CCCn1c(=N)n(CC(O)COc2ccccc2OC)c2ccccc21` (stereo not drawn), the Potency result was “inactive”.

In the case of `Cc1nn(C(=O)c2c(F)cccc2F)c(C)c1S(=O)(=O)N1CCOCC1`, the Potency result was “inactive”.

As to `Cc1ccc(CCNC(=O)c2ccc3c(c2)nc2n3CCC(C)C2)cc1` (stereo not drawn), the Potency result is “inactive”.

In the case of `CC(=O)Nc1cccc(NC(=O)CSc2nccn2Cc2ccc3c(c2)OCO3)c1`, the Potency entry was “inactive”.

For `CC(C)CCSc1ncnc2c1oc1nc3c(cc12)COC(C)(C)C3`, the Potency result was “inactive”.

As to `O=C(COc1ccc2c3c(c(=O)oc2c1)CCC3)NC1CCCCC1`, the Potency entry was “inactive”.

For the compound `Fc1ccc(Nc2nc(SCc3ccccc3Cl)nc3ccccc23)cc1`, the Potency entry is “inactive”.

As to `CCCN(CCC)CCNC(=O)c1ccc2c(c1)NC(=O)C(CS(=O)(=O)Cc1cccc(Br)c1)N2` (stereo not drawn), the Potency result was “inactive”.

As to `O=C(Oc1ccccc1)Oc1ccc2c(c1)oc(=O)c1ccccc12`, the Potency is 7.94 µM (active).

With `Cc1cccc2nc(CSc3nc4[nH]ncc4c(=O)n3-c3cccc(Cl)c3)cc(=O)n12`, the Potency result was “inactive”.

For `C#CC(C)(C)NC(=O)CSc1nc2c(c(=O)n(C)c(=O)n2C)n1CCCC`, the Potency entry is “inactive”.

Regarding `CC1CCN(C(=O)Cn2c(=O)n(-c3ccc(Cl)cc3)c(=O)c3c4c(sc32)CCC4)CC1`, the Potency entry was “inactive”.

Take `COc1ccc(Br)cc1CNC(=O)c1cc(=O)[nH]c2ccc(S(=O)(=O)N3CCCC3)cc12`: the Potency entry is “inactive”.

Turning to `Fc1ccc(-c2nn(-c3ccccc3Cl)c3c2cnc2ccccc23)cc1`, the Potency result is “inactive”.
